Results as given in PubChem BioAssay (EPA / NIEHS).
Records with an inconclusive call do not appear. Calls of active or inactive are those of the source. How the source made its calls, unless noted: active means hit-call score of the fitted dose curve at least 0.9, where 1 is the maximum; inactive means score below 0.9.

Assays:
[1] = CCTE_Harrill_HTTr_Viability_MCF7: CCTE's 6-hour Cell Viability Assessment for the High-Throughput Transcriptomics (HTTr) Platform, in MCF-7 cells cultured in DMEM + 10% fetal bovine serum, Harrill Lab (AID 2284010)
In short: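 MCF-7 cells in DMEM + 10% FBS, 384-well, exposed 6 h to an eight-point dilution series. Membrane integrity scored by high-content imaging of propidium iodide exclusion; bidirectional fit versus DMSO.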

[2] = CCTE_Harrill_HTTr_Apoptosis_MCF7: CCTE's 6-hour Apoptosis Assessment for the High-Throughput Transcriptomics (HTTr) Platform, in MCF-7 cells cultured in DMEM + 10% fetal bovine serum, Harrill Lab (AID 2284011)
In short: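 Cells are dosed with test chemicals at eight concentrations and imaged 6 hours later for caspase-3/7 activity using a green fluorogenic detection reagent. Activity is fitted in both directions against DMSO controls.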

[3] = CCTE_Harrill_HTTr_CellCount_MCF7: CCTE's Cell Proliferation Assessment for the High-Throughput Transcriptomics (HTTr) Platform, Harrill Lab (AID 2284012; active means hit-call score of the fitted dose curve at least 0.9, where 1 is the maximum;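 further: cells exposed to compound for six hours; intended direction is loss of nuclei count meaning fewer cells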)
In short: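 MCF7 cells exposed 6 hours to an eight-point dilution series; Hoechst-stained nuclei counted by high-content imaging. Bidirectional curve fitting against DMSO baseline.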

SMILES	outcome [1]	outcome [2]	outcome [3]
CCCCCCCCCCCC(=O)O	inactive	inactive	
Cc1cncc(C)c1	inactive	inactive	
CC1=CC(=O)c2ccccc2C1=O	inactive	inactive	
CC1=NN(c2ccccc2)C(=O)C1	inactive	inactive	
CS(=O)(=O)c1ccc([C@@H](CC2CCCC2)C(=O)Nc2cnccn2)cc1Cl	inactive	inactive	
O=S(=O)(O)c1ccccc1	inactive	inactive	
c1cnc2c(c1)ccc1cccnc12	inactive	inactive	
NS(=O)(=O)O	inactive	inactive	
CCCCCCCCC(C)=O	inactive	inactive	
CCCCCCCCCCCCOS(=O)(=O)O	inactive	inactive	
CC(C)(C)C1CCCCC1O (stereo unspecified)	inactive	inactive	
CC(C)(O)C(=O)c1ccccc1	inactive	inactive	
Nc1ccc(O)c(C(=O)O)c1	inactive	inactive	
c1cc2cccc3c4cccc5cccc(c(c1)c23)c54	inactive	inactive	
Brc1ccc(Oc2ccc(Br)cc2Br)cc1	inactive	inactive	
C[C@]12CC[C@@H]3c4ccc(O)cc4CC[C@H]3[C@@H]1C[C@@H](O)[C@@H]2O	inactive	inactive	
CCCCCC(C)OC(=O)COc1ccc(Cl)c2cccnc12 (stereo unspecified)	inactive	inactive	
C[C@]12CC[C@@H]3c4ccc(O)cc4CC[C@H]3[C@@H]1CC[C@@H]2OC(=O)CCC1CCCC1	inactive	inactive	
COc1cc(OC)nc(NC(=O)NS(=O)(=O)Nc2ccccc2C(=O)N(C)C)n1	inactive	inactive	
Cc1ccccc1C(OCCN(C)C)c1ccccc1 (stereo unspecified)	inactive	inactive	
Cc1cccc2c1ccc1ccccc12	inactive	inactive	inactive
CC1CCC(CO)CC1 (stereo unspecified)	inactive	inactive	inactive
C=Cc1ccc(O)c(OC)c1	inactive	inactive	
CC(=O)Nc1ccc(S(N)(=O)=O)cc1	inactive	inactive	
CC(C)c1c(C(=O)Nc2ccccc2)c(-c2ccccc2)c(-c2ccc(F)cc2)n1CC[C@@H](O)C[C@@H](O)CC(=O)O	inactive	inactive	inactive
CCCCC(CC)C(=O)O (stereo unspecified)	inactive	inactive	inactive
